PHOSPHO1 block – PubChem AID 1565; recombinant PHOSPHO1, absorbance phosphatase assay; 290,000 compounds, 1.1% hits; inhibition, % at 13.3 µM; in the data active = inhibition above about 60%
SUMO HTRF inh – inhibitors of in vitro SUMOylation cascade, primary screen, biochemical, HTRF, uHTS. HTRF SUMOylation assay, SAE1/SAE2 + UBC9. inhibition, % at 35 µM. 290,000 compounds, 0.36% hits. AID 2006, 2009; in the data active = inhibition above about 50%, passing the limit was not always enough
HDAC3 inhib – HDAC3 deacetylase inhibitors, primary screen, biochemical, fluorescence, cell-free homogeneous | recombinant HDAC3, fluorogenic peptide/trypsin coupled | inhibition, % at 8.3 µM | AID 2718, 2010 | 320,000 compounds, 0.15% hits; in the data active = inhibition above about 26%, passing the limit was not always enough
Target sequence (O15379 whole entry, looked up): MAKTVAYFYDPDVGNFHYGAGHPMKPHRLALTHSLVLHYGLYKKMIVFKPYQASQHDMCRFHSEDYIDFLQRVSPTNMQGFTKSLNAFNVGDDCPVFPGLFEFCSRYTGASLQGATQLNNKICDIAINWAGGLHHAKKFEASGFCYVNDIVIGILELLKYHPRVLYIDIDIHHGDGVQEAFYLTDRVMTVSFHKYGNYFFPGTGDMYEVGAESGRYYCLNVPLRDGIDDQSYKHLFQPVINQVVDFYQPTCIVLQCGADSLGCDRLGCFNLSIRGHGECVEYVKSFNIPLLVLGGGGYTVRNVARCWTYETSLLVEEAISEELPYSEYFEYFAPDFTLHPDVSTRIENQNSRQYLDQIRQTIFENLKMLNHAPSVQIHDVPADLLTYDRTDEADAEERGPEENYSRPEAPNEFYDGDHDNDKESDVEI
p97 ATPase inh – inhibitors of human p97 ATPase, primary screen, biochemical; Transitional endoplasmic reticulum ATPase (Homo sapiens), P55072; recombinant p97 ATPase, Kinase-Glo ATP luminescence, 3 h; inhibition, % at 8 µM; 220,000 compounds, 0.42% hits; AID 1481, 2009; in the data active = inhibition above about 15%
G6PDH counter – L. mesenteroides G6PDH inhibitors, counter-screen for G6PDH-coupled screening assays, biochemical, Leuconostoc mesenteroides enzyme; inhibition, % at 5 µM; glucose-6-phosphate dehydrogenase [Leuconostoc mesenteroides]; AID 1020, 2008; 200,000 compounds, 0.12% hits; Purified L. mesenteroides G6PDH, diaphorase/resazurin coupled fluorescence, 45 min; in the data active = inhibition above about 50%
M18AAP inhibitor – PfM18AAP inhibitors, malaria aminopeptidase, primary screen, biochemical, QFRET, recombinant enzyme; M18 aspartyl aminopeptidase (Plasmodium falciparum 3D7); H-Glu-NHMec fluorogenic cleavage; inhibition, % at 7.35 µM; 290,000 compounds, 1.2% hits; AID 1822, 2009;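 active = inhibition above the campaign mean inhibition over all tested compounds plus 3 SD, cut at about 28% in these data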
Numbers stand for hits. Shown are actives, neighbours in structure and some others; about 2.5% of the full set was active somewhere.

What do the screens show for `CNC(=O)C(=O)NCC1OCCN1S(=O)(=O)c1ccc(C)cc1` (configuration not stated)?
PHOSPHO1 block: inactive; SUMO HTRF inh: inactive; HDAC3 inhib: inactive; M18AAP inhibitor: inactive

How did COC(=O)c1cccc(/C=N/NC(N)=S)c1O do in these assays?
PHOSPHO1 block: inactive; SUMO HTRF inh: inactive; HDAC3 inhib: inactive; p97 ATPase inh: inactive; M18AAP inhibitor: 31

Results for Cc1ccc(NC(=S)NNC(=O)c2c(Cl)c(C)nn2C)cc1 ?
PHOSPHO1 block: 68; SUMO HTRF inh: inactive; HDAC3 inhib: inactive; p97 ATPase inh: inactive; G6PDH counter: inactive; M18AAP inhibitor: inactive

Results for O=C(c1cc(COc2ccc3ncccc3c2)on1)N1CCC(O)CC1 ?
PHOSPHO1 block: 62; SUMO HTRF inh: inactive; HDAC3 inhib: inactive; p97 ATPase inh: inactive; G6PDH counter: inactive; M18AAP inhibitor: inactive

How did CC(C)Cc1nc(S(=O)(=O)c2ccc(Cl)cc2)c(N2CCOCC2)o1 do in these assays?
PHOSPHO1 block: inactive; SUMO HTRF inh: inactive; HDAC3 inhib: inactive; p97 ATPase inh: inactive; G6PDH counter: inactive; M18AAP inhibitor: inactive

Results for COc1ccccc1-[n+]1c(C)cc(/C=C2\Sc3ccccc3N2C)cc1C ?
PHOSPHO1 block: inactive; SUMO HTRF inh: inactive; HDAC3 inhib: inconclusive; p97 ATPase inh: inactive; M18AAP inhibitor: 48

How did Cc1nn(CC(=O)Nc2cccnc2)c(C)c1[N+](=O)[O-] do in these assays?
PHOSPHO1 block: inactive; SUMO HTRF inh: inactive; HDAC3 inhib: inactive; p97 ATPase inh: inactive; G6PDH counter: inactive; M18AAP inhibitor: inactive

Results for S=C1N(c2ccccc2)C(c2ccc(Br)cc2)N2CCCN12 (configuration not stated) ?
PHOSPHO1 block: inactive; SUMO HTRF inh: inactive; HDAC3 inhib: inactive; p97 ATPase inh: inactive; M18AAP inhibitor: inactive

Results for CC(=O)N1CCN(c2ncnc3ccccc23)CC1 ?
PHOSPHO1 block: inactive; SUMO HTRF inh: inactive; HDAC3 inhib: inactive; M18AAP inhibitor: inactive

Results for Nn1c(SCC(=O)NC(=O)NCc2ccco2)nnc1-c1ccc(OC(F)F)cc1 ?
PHOSPHO1 block: 93; SUMO HTRF inh: inactive; HDAC3 inhib: inactive; p97 ATPase inh: inactive; G6PDH counter: inactive; M18AAP inhibitor: inactive

Results for CCOc1ccc(N2C(=O)c3cccnc3C2Nc2ccc(Cl)cc2)cc1 (configuration not stated) ?
PHOSPHO1 block: inactive; SUMO HTRF inh: inactive; HDAC3 inhib: inactive; p97 ATPase inh: inactive; G6PDH counter: inactive; M18AAP inhibitor: inactive

How did COc1cc(OC)c(C(=O)N(CCc2ccccc2)Cc2ccccc2)cc1OC do in these assays?
PHOSPHO1 block: inactive; SUMO HTRF inh: inactive; HDAC3 inhib: inactive; M18AAP inhibitor: inactive

What do the screens show for `NC(=O)[C@@H]1CCCN1C(=O)c1ccc2nc(Cc3cccc(Cl)c3)oc2c1`?
PHOSPHO1 block: inactive; SUMO HTRF inh: inactive; M18AAP inhibitor: inactive

How did NC(=O)C1=C[C@H](c2ccccc2)C[C@H](OCc2ccc(CO)cc2)O1 do in these assays?
PHOSPHO1 block: inactive; SUMO HTRF inh: inactive; HDAC3 inhib: 28; p97 ATPase inh: inactive; G6PDH counter: inactive; M18AAP inhibitor: inactive

What do the screens show for `NC(=O)c1ccc(NC(=O)CN2C(=O)NC(c3ccccc3)(c3ccccc3)C2=O)cc1`?
PHOSPHO1 block: inactive; SUMO HTRF inh: inactive; HDAC3 inhib: inactive; M18AAP inhibitor: inactive

What do the screens show for `CC1CCCN(C(=O)COC(=O)c2ccc3[nH]c4c(c3c2)CCCC4)C1` (configuration not stated)?
HDAC3 inhib: inactive

Results for CCSc1nc(O)cc(=O)[nH]1 ?
PHOSPHO1 block: inactive; SUMO HTRF inh: inactive; HDAC3 inhib: inactive; p97 ATPase inh: inactive; M18AAP inhibitor: inactive

How did Cc1cc(C)c(S(=O)(=O)/N=C2/C=C(Sc3ncn[nH]3)C(=O)c3ccccc32)cc1C do in these assays?
PHOSPHO1 block: 69; SUMO HTRF inh: 90; HDAC3 inhib: 40; p97 ATPase inh: inactive; G6PDH counter: 51; M18AAP inhibitor: 40

What do the screens show for `O=C(CCc1n[nH]c(=O)[nH]c1=O)Nc1cccc([N+](=O)[O-])c1`?
PHOSPHO1 block: inactive; SUMO HTRF inh: inactive; HDAC3 inhib: inactive; p97 ATPase inh: inactive; G6PDH counter: inactive; M18AAP inhibitor: inactive

What do the screens show for `Oc1ccccc1-c1n[nH]c(=S)n1Cc1ccco1`?
PHOSPHO1 block: 94; SUMO HTRF inh: inactive; HDAC3 inhib: inactive; p97 ATPase inh: inactive; G6PDH counter: inactive; M18AAP inhibitor: inactive

What do the screens show for `O=c1[nH][nH]c2c(N=Cc3ccccc3O)ccc(F)c12`?
PHOSPHO1 block: inactive; SUMO HTRF inh: 66; p97 ATPase inh: 40; M18AAP inhibitor: inactive

Screens from PubChem.
